High-throughput results deposited in PubChem by National Center for Advancing Translational Sciences (NCATS).
Rows were chosen to be rich in hits. Some 3.9% of all compounds tested hit in one or more screens of this group.
D1 ag – agonists of human D1 dopamine receptor. P21728. 1% of 360,000 active. AID 504660. activation, % at 2 µM. HEK293 T-REx D1 cells, calcium flux, agonist mode; in the data active means activation above about 30%
Target sequence (P21728 whole entry, looked up): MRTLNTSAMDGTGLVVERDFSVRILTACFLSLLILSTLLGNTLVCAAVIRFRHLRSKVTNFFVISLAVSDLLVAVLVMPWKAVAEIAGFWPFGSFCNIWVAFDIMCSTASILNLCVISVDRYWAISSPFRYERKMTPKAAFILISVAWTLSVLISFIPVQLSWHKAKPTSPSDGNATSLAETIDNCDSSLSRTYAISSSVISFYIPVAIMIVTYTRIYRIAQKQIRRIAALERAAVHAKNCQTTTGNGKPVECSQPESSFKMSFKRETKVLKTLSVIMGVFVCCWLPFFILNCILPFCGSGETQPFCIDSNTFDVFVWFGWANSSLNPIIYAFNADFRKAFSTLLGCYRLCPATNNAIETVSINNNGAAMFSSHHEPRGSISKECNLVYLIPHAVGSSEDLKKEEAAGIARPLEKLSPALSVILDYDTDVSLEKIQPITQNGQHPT
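Tetracycline-induced HEK293 TREx D1 cells, force-coupled to calcium signalling, were dye-loaded with a no-wash calcium kit. Compound was pin-added after a 10 s baseline. Fluorescence was read kinetically at 1 cycle/s for 180 s, with calcium rises flagged as agonism.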
GALK inhibitor – blocks human galactokinase activity | Purified GALK, Kinase-Glo residual ATP luminescence | Potency, µM (titrated, usually from 57.5 µM), most hits filed as inhibitors | 0.007% of 270,000 active | AID 1868
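Quantitative HTS: GALK 5 nM, ATP 35 uM, galactose 100 uM, 1 h room temperature, then luciferase-based ATP detection.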
D1 PAM – human D1 dopamine receptor positive modulation; P21728; HEK293 TREx D1 cells, calcium flux, dopamine EC20 potentiation; potentiation, % at 10 µM; 0.036% of 360,000 active; in the data active means potentiation above about 30%
Eya2 inh – inhibitors of human Eya2 phosphatase activity | 0.006% of 330,000 active | AID 488837 | recombinant Eya2, OMFP fluorescence dephosphorylation (OMFP is methylfluorescein phosphate) | Potency, µM (series often up to 76.9 µM), most hits filed as inhibitors
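Eya2 (0.2 uM) preincubated 10 min at ambient with compound, then OMFP substrate added at 50 uM; 10 min reaction in 50 mM HEPES pH 7.5, 50 mM NaCl, 5 uM MgCl2, 0.05% BSA, 1 mM DTT. Fluorescence read at Ex 485/Em 525 nm.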
D1 antag – blocks dopamine activation of the human D1 receptor; activity change, negative = inhibition, % at 10 µM; P21728; HEK293 TREx D1 cells, calcium flux, dopamine EC80; stronger effect = lower value; 3.2% of 360,000 active; in the data active means activity change below about -30%
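Inducible Hek293 Trex D1 cells (tetracycline, overnight, 30 C). Calcium dye 30–90 min RT. Antagonist mode: EC80 dopamine added after 180 s compound read.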
USP2a block – inhibitors of human ubiquitin-specific protease USP2a; O75604; USP2 core, Ub-CHOP2 coupled fluorogenic reporter, 485/531; Potency, µM (highest dose often 38.3 µM), most hits filed as inhibitors; 0.01% of 330,000 active; AID 463254
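Deubiquitinase activity read as fluorescence (485/531 nm) after Ub-CHOP2 cleavage activates the enterokinase reporter on its substrate; USP2 core 10nM, Ub-CHOP2 and substrate 25nM each, 30min compound preincubation then 60min RT; data normalized to NEM, curves fitted.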
Of the large screens only hits and unclear results are named; the others gave an inactive call. Unless noted, the call rests on the fitted dose curve; in most records, active means well fitted inhibition curve with a large enough effect; inconclusive means small, poorly fitted or top-dose-only effect, or effect the other way; inactive means flat fitted curve, though single readings scatter.

COC(=O)c1ccc(OCC(O)CN2C(=O)c3ccccc3C2=O)cc1 (stereo not drawn)	D1 antag -30.6
CCc1ccc(N(CC)C(=O)Cn2nc(Cc3cccnc3)c3ccccc3c2=O)cc1	none (no result: GALK inhibitor, Eya2 inh, USP2a block)
COc1ccc(CN(C)C(=O)c2ccc(Cl)c(S(=O)(=O)NCc3cccnc3)c2)cc1F	D1 antag -47 (no result: GALK inhibitor)
O=C(NCc1ccccc1Cl)c1ccc(CS(=O)Cc2ccc(Cl)cc2)o1 (stereo not drawn)	D1 antag -46.0
O=C(O)c1cc(Cl)c2ccccc2c1O	none
COc1ccc(CCN(C)C(=S)NC(=O)c2ccc(F)cc2Cl)cc1OC	D1 antag -56
CC(=O)Nc1ccc(N=Cc2c(O)c(C(=O)Nc3ccccc3)cc3ccccc23)cc1	D1 ag 186
Cc1sc2ncnc(NC3CCN(Cc4ccccc4)CC3)c2c1C	D1 antag -53
O=C(Nc1ccc(F)cc1)c1ccc(Cn2nc(N3CCN(c4ccccc4)CC3)ccc2=O)o1	D1 antag -32 (no result: GALK inhibitor, Eya2 inh, USP2a block)
Cc1cc(C)c2c(CC(=O)N3CCN(c4cccc(Cl)c4)CC3)coc2c1	none (no result: GALK inhibitor, Eya2 inh, USP2a block)
Cc1ccc(S(=O)(=O)NCCc2nnc3ccc(SCc4ccc(F)cc4)nn23)cc1	none (no result: GALK inhibitor, Eya2 inh, USP2a block)
CCOC(=O)c1cccc(NC(=O)c2cc3sccc3n2Cc2ccc(Cl)cc2)c1	none (no result: GALK inhibitor, Eya2 inh, USP2a block)
CC1CN(c2nc3ccccn3c(=O)c2C=O)CC(C)O1 (stereo not drawn)	D1 antag -33.9
Cc1ccc(N2CC(c3nnc(Cc4ccc(F)cc4)o3)CC2=O)cc1 (stereo not drawn)	none (no result: GALK inhibitor, Eya2 inh, USP2a block)
O=C(Nc1ccc(Cl)cc1Cl)c1cc2ccccc2o1	none
Cc1c(N/C(=N/S(=O)(=O)c2ccc(Cl)cc2)c2ccccc2)c(=O)n(-c2ccccc2)n1C	D1 antag -63
COc1ccc(C(=O)Nc2ccc3nc(SCC(=O)N4CCc5ccccc54)sc3c2)cc1	none (no result: GALK inhibitor, Eya2 inh, USP2a block)
COc1ccc(OC)c(CN2CCN(Cc3cccc4ccccc34)CC2)c1	D1 antag -67
Cc1ccc(C)c(Cn2c(-c3cccs3)nc3ccccc32)c1	none (no result: GALK inhibitor, Eya2 inh, USP2a block)
Cc1ccc(OCC(=O)Nc2ccc(S(=O)(=O)Nc3ncccn3)cc2)c(C(C)(C)C)c1	D1 antag -31 (no result: GALK inhibitor, Eya2 inh, USP2a block)
COc1ccc(C)cc1NC(=O)CCN1CC(C)OC(C)C1 (stereo not drawn)	D1 antag -30.3
O=C(N/N=C/c1c[nH]c2ccc(Br)cc12)c1ccncc1	none
COc1ccc(CCNc2ccc(S(=O)(=O)N3CCN(C)CC3)cc2[N+](=O)[O-])cc1	D1 antag -32 (no result: GALK inhibitor)
CC1CCCC/C1=N\Nc1ccc(S(N)(=O)=O)cc1[N+](=O)[O-] (stereo not drawn)	D1 antag -30
Cc1ccc(OCC(O)CNC(C)c2ccccc2)cc1C (stereo not drawn)	D1 ag 32
Cc1nc(-c2coc3cc(O)c(C)cc3c2=O)cs1	D1 antag -51
COC(=O)C1=C(N)Oc2cc(C)n(CC3CCCO3)c(=O)c2C1c1ccc(Cl)c(Cl)c1 (stereo not drawn)	none
COc1ccc(OC)c(NC(=O)c2nc(SCc3ccc(F)cc3)ncc2Cl)c1	none (no result: GALK inhibitor, Eya2 inh, USP2a block)
COc1ccc(N(C)C(=O)c2cc(S(=O)(=O)N3CCc4ccccc43)cn2C)c(OC)c1	D1 antag -54.8 (no result: GALK inhibitor, Eya2 inh, USP2a block)
CC(OC(=O)Cc1coc2cc3c(cc12)CCC3)C(=O)NCc1ccc2c(c1)OCO2 (stereo not drawn)	none (no result: D1 antag)
COc1ccc(C)cc1NC(=O)c1cc(S(=O)(=O)N2CCC(C)CC2)ccc1F	none (no result: GALK inhibitor, Eya2 inh, USP2a block)
CC1CCN(CC(=O)N(C)c2c(N)n(Cc3ccccc3)c(=O)[nH]c2=O)CC1	none (no result: GALK inhibitor)
CCOC(=O)c1c(C)[nH]c(C(=O)N/N=C/c2cccc(OC)c2)c1C	none
COc1ccc(CCNC(=O)CSc2nc3ccccc3nc2Cc2ccc(Cl)cc2)cc1OC	none (no result: GALK inhibitor, Eya2 inh, USP2a block)
CCOc1ccccc1CNC(=O)C1CCCN(c2ncnc3onc(-c4ccc(F)cc4)c23)C1 (stereo not drawn)	none (no result: GALK inhibitor, Eya2 inh, USP2a block)
CCN(CC)CC(O)COc1ccccc1C(=O)CCc1ccccc1 (stereo not drawn)	none
CCCCn1c(N)c(N(CC)C(=O)c2c(CC)noc2C)c(=O)[nH]c1=O	none (no result: GALK inhibitor)
O=C(Nc1cccc(F)c1)NC1CCCCC1	none
Cc1nnc2c3ccccc3nc(N3CCN(c4cccc(Cl)c4)CC3)n12	none (no result: GALK inhibitor, Eya2 inh, USP2a block)
COc1ccc(-c2cc3nc(C)c(CCC(=O)Nc4ccccc4C(C)=O)c(C)n3n2)c(OC)c1	none (no result: GALK inhibitor, Eya2 inh, USP2a block)
